Source: PubChem BioAssay (EPA / NIEHS)
Values joined by “and” are separate entries in the source; they are usually repeats but may differ in a detail not shown here. Identical values can stand only once. Results filed as inconclusive are left out. A structure can be active in one record and inactive in another. Active and inactive are the calls of the source. Rule for the calls, unless noted: active = hit-call score of the fitted dose curve at least 0.9, where 1 is the maximum; inactive = score below 0.9.

How the values were obtained:
[1] = biological target: Nucleoli Translocation, AR (gene 367) (UniProt P10275); test: UPITT_HCI_U2OS_AR_TIF2_Nucleoli_Antagonist: University of Pittsburgh U2OS Androgen Receptor-Transcriptional Intermediary Factor 2 (AR-TIF2) Antagonism High Content Imaging Assay for Nucleoli Translocation (AID 2283997; active = hit-call score of the fitted dose curve at least 0.9, where 1 is the maximum)
Outline: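 Measured quantity was AR-RFP fluorescence localized to nucleoli in engineered U2OS cells also bearing TIF2-GFP, acquired on automated high-content imagers. Primary testing used 20 uM compound; actives were confirmed in triplicate wells.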

[2] = biological target: Ratio of Nucleoli Translocation and Cytoplasm, AR (gene 367) (UniProt P10275); test: UPITT_HCI_U2OS_AR_TIF2_Nucleoli_Cytoplasm_Ratio_Agonist: University of Pittsburgh U2OS Androgen Receptor-Transcriptional Intermediary Factor 2 (AR-TIF2) Agonism High Content Imaging Assay for Ratio of Nucleoli Translocation and Cytoplasm (AID 2284000; active = hit-call score of the fitted dose curve at least 0.9, where 1 is the maximum;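 note: hits raise the red nucleolar to cytoplasm ratio above vehicle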)
Outline: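 Read-out first: nucleolar-to-cytoplasm ratio of red (AR-RFP) signal, quantified by high-content imaging in U2OS cells co-expressing TIF2-GFP. Activity is scored as signal increase over DMSO. Single-point screening used 20 uM final (0.2% DMSO).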

[3] = CCTE_Simmons_MITO_basal_resp_rate: CCTE's HepG2 Seahorse XF Respirometric Screening Assay at Basal Respiratory State, Simmons Lab (AID 2284001); settings: actives raise or lower the signal
Outline: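 HepG2 respirometry; 7-pt titration 125 nM–100 uM final; kinetic OCR at 6 min intervals for 72 min; n=3 biological, technical singles; DMSO baseline, gain or loss fit; fenpyroximate (decrease) and 2,4-DNP (increase) controls.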

[4] = CCTE_Simmons_MITO_max_resp_rate: CCTE's HepG2 Seahorse XF Respirometric Screening Assay at Maximal Respiratory State [uncoupled], Simmons Lab (AID 2284002); settings: actives raise or lower the signal
Outline: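 HepG2, Seahorse XF96, maximal OCR post-FCCP. Cpd 125 nM–100 uM final (7 conc), n=3 biological. Kinetic reads every 6 min (3 min mix/3 min measure) over 72 min; fit bidirectional vs DMSO.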

[5] = CCTE_Simmons_MITO_inhib_resp_rate: CCTE's HepG2 Seahorse XF Respirometric Screening Assay at Inhibited Respiratory State [full ETC block], Simmons Lab (AID 2284006); settings: actives raise or lower the signal
Outline: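 Inhibited respiration was taken as HepG2 oxygen consumption after rotenone/antimycin A, which followed test-compound and FCCP injections. Chemicals were tested at seven final concentrations from 125 nM to 100 uM. Activity was fitted bidirectionally relative to DMSO.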

[6] = CCTE_Simmons_MITO_viability: CellTiter-Glo Viability Assessment for CCTE's HepG2 Seahorse XF Respirometric Screening Assay [post-hoc], Simmons Lab (AID 2284007; active = hit-call score of the fitted dose curve at least 0.9, where 1 is the maximum;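 for AC50: cells exposed to chemical for 90 min before the ATP read; actives lower ATP signal relative to DMSO baseline meaning reduced viability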)
Outline: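 HepG2 cells; test chemical 7 conc. (125 nM–100 uM final) × 90 min; then luminescent ATP detection. DMSO vehicle. Positive control dichlone, 8 conc. from 10 nM to 100 uM final. Loss-of-signal endpoint.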

[7] = CCTE_Harrill_HTTr_Apoptosis_DMEM_24hr: (Pilot) CCTE's 24-hour Apoptosis Assessment for the High-Throughput Transcriptomics (HTTr) Platform, in MCF-7 cells cultured in DMEM + 10% fetal bovine serum, Harrill Lab (AID 2283983)
Outline: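 MCF-7 cells in DMEM + 10% FBS, eight-point dilution series, 24 h exposure. Caspase-3/7 activation imaged by high-content imaging with CellEvent Caspase 3/7 Green. Bidirectional curve fitting against DMSO baseline.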

[8] = CCTE_Harrill_HTTr_Apoptosis_PRF_DMEM_6hr: (Pilot) CCTE's 6-hour Apoptosis Assessment for the High-Throughput Transcriptomics (HTTr) Platform, in MCF-7 cells cultured phenol red-free DMEM + 10% charcoal-stripped fetal bovine serum, Harrill Lab (AID 2283984)
Outline: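 MCF-7 cells in phenol red-free DMEM + 10% charcoal-stripped FBS, eight-point dilution series, 6 h exposure. Caspase-3/7 activation imaged by high-content imaging with CellEvent Caspase 3/7 Green; bidirectional fit versus DMSO baseline.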

[9] = CCTE_Harrill_HTTr_Apoptosis_PRF_DMEM_24hr: (Pilot) CCTE's 24-hour Apoptosis Assessment for the High-Throughput Transcriptomics (HTTr) Platform, in MCF-7 cells cultured in phenol red-free DMEM + 10% charcoal-stripped fetal bovine serum, Harrill Lab (AID 2283986)
Outline: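 MCF-7 cells in phenol red-free DMEM with 10% charcoal-stripped FBS, exposed 24 h across an eight-point dilution series. Caspase-3/7 activation imaged with CellEvent Green by high content imaging; bidirectional fitting against DMSO.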

DIO1 (gene 1733) = test: CCTE_GLTED_hDIO1: CCTE's human Deiodinase 1 (DIO1) Inhibition Assay, Great Lakes Toxicology and Ecology Division (GLTED) Lab (AID 2283987; active = hit-call score of the fitted dose curve at least 0.9, where 1 is the maximum;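 note: isolated human DIO1 enzyme in a cell-free setup rather than cells; enzyme activity read as free iodide liberated from substrate via Sandell-Kolthoff colorimetry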)
Outline: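 Steps: human DIO1 enzyme plus test chemical, 3 h incubation; free iodide then quantified in a second Sandell-Kolthoff step by absorbance. DMSO served as negative control and baseline.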

Sequence of Ratio of Nucleoli Translocation and Cytoplasm, AR (gene 367) (P10275 whole entry, looked up): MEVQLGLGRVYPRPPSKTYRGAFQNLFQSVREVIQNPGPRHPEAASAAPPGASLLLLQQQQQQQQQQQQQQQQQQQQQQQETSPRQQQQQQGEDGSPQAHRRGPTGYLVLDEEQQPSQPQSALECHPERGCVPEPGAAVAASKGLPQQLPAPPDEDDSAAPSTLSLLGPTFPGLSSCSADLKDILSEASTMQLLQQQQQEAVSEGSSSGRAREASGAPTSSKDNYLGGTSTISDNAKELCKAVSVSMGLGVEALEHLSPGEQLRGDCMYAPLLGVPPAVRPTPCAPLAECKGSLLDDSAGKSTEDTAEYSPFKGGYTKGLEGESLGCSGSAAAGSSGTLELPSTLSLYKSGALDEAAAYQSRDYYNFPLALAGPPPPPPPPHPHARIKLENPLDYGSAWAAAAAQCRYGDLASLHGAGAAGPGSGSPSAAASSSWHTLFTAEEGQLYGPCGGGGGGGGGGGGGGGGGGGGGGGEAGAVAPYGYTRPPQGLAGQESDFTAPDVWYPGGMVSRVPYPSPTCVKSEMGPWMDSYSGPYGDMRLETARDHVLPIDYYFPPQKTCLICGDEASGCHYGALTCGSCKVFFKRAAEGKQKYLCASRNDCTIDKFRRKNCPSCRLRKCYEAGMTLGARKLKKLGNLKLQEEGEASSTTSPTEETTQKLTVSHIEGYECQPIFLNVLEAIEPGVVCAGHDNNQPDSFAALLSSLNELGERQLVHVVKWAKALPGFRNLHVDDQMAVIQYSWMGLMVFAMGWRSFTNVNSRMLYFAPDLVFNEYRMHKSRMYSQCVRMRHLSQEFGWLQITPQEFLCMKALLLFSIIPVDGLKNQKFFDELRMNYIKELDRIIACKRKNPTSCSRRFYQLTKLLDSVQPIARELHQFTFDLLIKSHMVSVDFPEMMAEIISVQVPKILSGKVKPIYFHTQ
Sequence of Nucleoli Translocation, AR (gene 367) (P10275 whole entry, looked up): as above

Question: What does the source list for `CCCN(CCC)C(=O)SCC`?
Answer: outcome [1]: inactive; outcome [2]: inactive

Question: What does the source list for `c1ccc2[nH]c(-c3cscn3)nc2c1`?
Answer: outcome [1]: inactive; outcome [2]: inactive

Question: What does the source list for `CCCCC(CC)CN1C(=O)C2C3C=CC(C3)C2C1=O` (stereo unspecified)?
Answer: AC50 [3]: 25.3 µM (active); AC50 [4]: 32.1 µM (active); outcome [5]: inactive; outcome [6]: inactive

Question: For `CCSC(=O)N(CC(C)C)CC(C)C`, which outcome [1] is on record?
Answer: inactive

Question: What about the outcome [2] of the same compound?
Answer: inactive

Question: Which results are given for `Cc1nn(C)c(Oc2ccccc2)c1C=NOCc1ccc(C(=O)OC(C)(C)C)cc1`?
Answer: outcome [7]: inactive; outcome [8]: inactive; outcome [9]: inactive; outcome [1]: inactive; AC50 [3]: 1.15 µM (active) and 1.55 µM (active); AC50 [4]: 884 nM (active) and 948 nM (active); outcome [5]: inactive; AC50 [6]: 2.81 µM (active); outcome [6]: inactive

Question: For `CCCCOC(=O)[C@@H](C)Oc1ccc(Oc2ccc(C(F)(F)F)cn2)cc1`, which outcome [3] is on record?
Answer: inactive

Question: And the outcome [4]?
Answer: inactive

Question: What about the outcome [5] of the same compound?
Answer: inactive

Question: What about the outcome [6] of the same compound?
Answer: inactive

Question: Which outcome [7] does the source give for `CC(C)(c1ccc(O)cc1)c1ccc(O)cc1` here?
Answer: inactive

Question: What about the outcome [8] of the same compound?
Answer: inactive

Question: What about the outcome [9] of the same compound?
Answer: inactive

Question: What about the AC50 [1] of the same compound?
Answer: 12.9 µM (active)

Question: And the AC50 [2]?
Answer: 86.7 µM (active)

Question: What about the AC50 [3] of the same compound?
Answer: 18.9 µM (active) and 24.7 µM (active)

Question: And the AC50 [4]?
Answer: 37.1 µM (active) and 34.8 µM (active)

Question: And the outcome [5]?
Answer: inactive

Question: With `S=C(S)NCCNC(=S)S.[Mn+2].[S-]C([S-])=NCCN=C([S-])[S-].[Zn+2]` as the compound, how does the AC50 (DIO1 (gene 1733)) read?
Answer: 29.5 µM (active) and 50 µM (active)

Question: Which AC50 [3] does the source give for `CCCCC(CC)COC(=O)c1ccccc1C(=O)O` (stereo unspecified) here?
Answer: 3.97 µM (active)

Question: What about the outcome [4] of the same compound?
Answer: inactive

Question: What about the outcome [5] of the same compound?
Answer: inactive

Question: What about the outcome [6] of the same compound?
Answer: inactive
